According to PubChem BioAssay (Tox21):
Inconclusive results are not listed. Calls of active or inactive are those of the source. Unless noted, the call rests on the fitted dose curve; in most records, active means well fitted curve in the direction sought with a large enough effect in the repeat runs; inconclusive means weak or mixed curves; inactive means no such curve, though single readings can be large; an effect the other way counts as inactive or inconclusive.

What was measured:
[1] = qHTS assay to identify small molecule agonists of the hypoxia (HIF-1) signaling pathway - cell viability counter screen (AID 1224844; calls by dose curve; further: nearly all actives have a fitted effect of over 50% in size)
Procedure, shortened: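 Viability counter screen: HRE-bla ME-180 cells plated 5 hrs before compound addition, treated 17 hrs at 37C and 5% CO2, then CellTiter-Glo added after the FRET reporter read; luminescence after 30 min.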

[2] = qHTS assay to identify small molecule agonists of H2AX (AID 1224845; active means well fitted activation curve with a large enough effect in the signal ratio in the repeat runs, not every such curve was filed as active; the % refers to the signal ratio)
Procedure, shortened: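 Wild-type CHO-K1 cells plated overnight, then exposed 3 hr at 37C to compounds at 15 concentrations (0.76% DMSO). Lysed, then HTRF anti-pH2AX(S139)-cryptate/anti-H2AX-d2 detection after 24 hr at room temperature; emissions 665 and 620 nm.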

[3] = qHTS assay to identify small molecule agonists of the hypoxia (HIF-1) signaling pathway (AID 1224846; active means well fitted activation curve with a large enough effect in the signal ratio in the repeat runs, not every such curve was filed as active; the % refers to the signal ratio)
Procedure, shortened: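 Agonist mode reporter screen. ME-180 cells stably expressing bla under HRE control received test compounds in DMSO for 17 hrs (37C, 5% CO2), and beta-lactamase activity was then detected with the CCF4-AM FRET substrate.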

[4] = qHTS assay to identify small molecule agonists of H2AX - cell viability counter screen (AID 1224847; calls by dose curve; further: top concentration of the series differs between compounds; nearly all actives have a fitted effect of over 30% in size)
Procedure, shortened: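 Viability of CHO-K1 (wild type) cells after 3 hr compound exposure was measured by CellTiter-Glo luminescence.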

[5] = qHTS RealTime-Glo MT Cell Viability Assay in HepG2 cells - 24 hour (AID 1224867); further: nearly all actives have a fitted effect of over 50% in size
Procedure, shortened: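 qHTS, HepG2, 600 cells/well, RealTime-Glo (NanoLuc + prosubstrate) added with cells; 5 h preincubation; DMSO compound addition; 37 C; luminescence at 0/8/16/24/32/40 h.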

[6] = A CellTox Green Cytotoxicity Assay to monitor cytotoxicity in HEK293 cells - 0 hour (AID 1224869); further: nearly all actives have a fitted effect of over 50% in size
Procedure, shortened: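 Dead-cell fluorescence measured kinetically: asymmetric cyanine dye, HEK293, 600 cells/well, 5 h settle, 23 nL cpd/DMSO, 37 C, reads 0–40 h every 8 h.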

[7] = qHTS RealTime-Glo MT Cell Viability Assay in HepG2 cells - 40 hour (AID 1224870); further: nearly all actives have a fitted effect of over 50% in size
Procedure, shortened: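 HepG2 cells mixed with RealTime-Glo MT reagents (NanoLuc plus cell-permeant prosubstrate) were seeded at 600 cells/well, incubated 5 h at 37 C/5% CO2, then pinned with compounds in DMSO; nonlytic luminescence tracked viability during 40 h treatment.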

[8] = qHTS RealTime-Glo MT Cell Viability Assay in HEK293 cells - 32 hour (AID 1224868)
Procedure, shortened: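 Assay medium contained NanoLuc luciferase plus cell-permeant prosubstrate, added with HEK293 cells at 600 cells/well. After 5 h at 37 C/5% CO2 compounds were added; plates stayed at 37 C for 40 h with serial luminescence reads.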

[9] = qHTS assay to identify small molecule antagonists of the estrogen related receptor (ERR) signaling pathway from Tox21 library (AID 1224848); further: nearly all actives have a fitted effect of over 50% in size
Procedure, shortened: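 Tox21 10K compounds in DMSO tested for ERR pathway antagonism in NTP's ERR cell line; 18 h, 37 C exposure; ONE-Glo luminescence.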

[10] = qHTS assay to identify small molecule agonists of the estrogen related receptor (ERR) signaling pathway from Tox21 library (AID 1224849; calls by dose curve; further: nearly all actives have a fitted effect of over 15% in size); conditions: ERR reporter cell line, ONE-Glo luciferase, 18 h; at 92.4 µM (top of the series) unless noted
Procedure, shortened: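 Quantitative HTS in agonist format: NTP ERR cell line, compounds transferred in DMSO after 6 h plating, 18 h incubation at 37 C, ONE-Glo luminescence endpoint.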
On the % scale 0 is the no-effect control and ±100 the full control effect.

CC1COC2(c3ccccc3Cl)c3cc(Cl)ccc3NC(=O)CN12 (stereo unspecified)
inactive: Potency [1] | Potency [2] | outcome [3] | Potency [4] | Potency [5] | Potency [6] | Potency [7]

CC(N)=S
inactive: Potency [1] | Potency [2] | outcome [3] | Potency [4] | Potency [5] | Potency [8] | Potency [6] | Potency [7]

Cc1cccc(C#N)c1
inactive: Potency [1] | Potency [2] | outcome [3] | Potency [4] | Potency [5] | Potency [8] | Potency [6] | Potency [7]

CC(C1CC1)C(O)(Cn1cncn1)c1ccc(Cl)cc1 (stereo unspecified)
inactive: Potency [1] | Potency [2] | outcome [3] | Potency [4] | Potency [5] | Potency [6] | Potency [7]

CCSC(=O)N(CC)C1CCCCC1
inactive: Potency [1] | Potency [2] | outcome [3] | Potency [4] | Potency [8] | Potency [6] | Potency [7]

CCN(CC)C(C)C(=O)c1ccccc1 (stereo unspecified)
inactive: Potency [1] | Potency [2] | outcome [3] | Potency [4] | Potency [5] | Potency [8] | Potency [6] | Potency [7]

O=c1oc2ccccc2c(O)c1C1CCCc2ccccc21 (stereo unspecified)
inactive: Potency [1] | Potency [2] | outcome [3] | Potency [4] | Potency [5] | Potency [8] | Potency [6] | Potency [7]

Fc1cc(Br)ccc1CBr
inactive: Potency [1] | Potency [2] | outcome [3] | Potency [4] | Potency [5] | Potency [8] | Potency [7]

CNC(=O)O/N=C(\C)SC
inactive: Potency [1] | Potency [2] | outcome [3] | Potency [4] | Potency [5] | Potency [8] | Potency [6] | Potency [7]

CSc1nc(N=[N+]=[N-])nc(NC(C)C)n1
inactive: Potency [1] | Potency [2] | outcome [3] | Potency [4] | Potency [5] | Potency [6] | Potency [7]

COP(N)(=S)Oc1ccccc1C(=O)OC(C)C (stereo unspecified)
inactive: Potency [1] | Potency [2] | outcome [3] | Potency [4] | Potency [8] | Potency [6] | Potency [7]

OCCSCSCCO
inactive: Potency [1] | Potency [2] | outcome [3] | Potency [4] | Potency [5] | Potency [8] | Potency [7]

O=C(NCO)NCO
inactive: Potency [1] | Potency [2] | outcome [3] | Potency [4] | Potency [8] | Potency [6] | Potency [7]

CCOP(=O)(OCC)OP(=O)(OCC)OCC
inactive: Potency [1] | Potency [2] | outcome [3] | Potency [4] | Potency [5] | Potency [8] | Potency [6] | Potency [7]

O=C1OC(c2ccc(O)c(S(=O)(=O)O)c2)(c2ccc(O)c(S(=O)(=O)O)c2)c2c(Br)c(Br)c(Br)c(Br)c21
inactive: Potency [1] | Potency [2] | outcome [3] | Potency [4] | Potency [5] | Potency [8] | Potency [6] | Potency [7]

O=P(O)(Oc1ccccc1)Oc1ccccc1
inactive: Potency [1] | Potency [2] | outcome [3] | Potency [4] | Potency [5] | Potency [8] | Potency [6] | Potency [7]

O=[N+]([O-])c1cccc2cccnc12
inactive: Potency [1] | Potency [2] | outcome [3] | Potency [4] | Potency [5] | Potency [8] | Potency [6] | Potency [7]

CCC(=O)c1ccccc1
inactive: Potency [1] | Potency [2] | outcome [3] | Potency [4] | Potency [5] | Potency [8] | Potency [7]

Nc1n[nH]c(N)n1
inactive: Potency [1] | Potency [2] | outcome [3] | Potency [4] | Potency [5] | Potency [6] | Potency [7]

CC(C=O)Cc1ccc2c(c1)OCO2 (stereo unspecified)
inactive: Potency [1] | Potency [2] | outcome [3] | Potency [4] | Potency [8] | Potency [6] | Potency [7]

BrCCCCCCBr
inactive: Potency [1] | Potency [2] | outcome [3] | Potency [4] | Potency [5] | Potency [8] | Potency [6] | Potency [7]

Cc1ncsc1CCCl
inactive: Potency [1] | Potency [2] | outcome [3] | Potency [4] | Potency [8] | Potency [6] | Potency [7]

COCC(=O)N(c1c(C)cccc1C)N1CCOC1=O
inactive: Potency [1] | Potency [2] | Potency [4] | Potency [9] | activity change, positive = activation [10] 0.713% | Potency [5] | Potency [8] | Potency [6] | Potency [7]

COP(=S)(OC)Oc1ccc(S(N)(=O)=O)cc1
inactive: Potency [1] | Potency [2] | outcome [3] | Potency [4] | Potency [8] | Potency [7]

ClCC(Cl)Cl
inactive: Potency [1] | Potency [2] | Potency [4] | Potency [5] | Potency [8] | Potency [6] | Potency [7]

O=NN1CCCCC1
inactive: Potency [1] | Potency [2] | Potency [4] | Potency [5] | Potency [8] | Potency [6] | Potency [7]

COc1cc(OC)nc(Oc2cccc(Oc3nc(OC)cc(OC)n3)c2C(=O)O)n1
inactive: Potency [1] | Potency [2] | outcome [3] | Potency [5] | Potency [8] | Potency [6] | Potency [7]

COC(=O)c1ccccc1S(=O)(=O)NC(=O)Nc1nc(C)cc(C)n1
inactive: Potency [1] | Potency [2] | Potency [4] | Potency [5] | Potency [8] | Potency [6] | Potency [7]

OC(c1ccc(F)cc1)(c1cncnc1)c1ccccc1Cl (stereo unspecified)
inactive: Potency [1] | Potency [2] | Potency [4] | Potency [5] | Potency [8] | Potency [6] | Potency [7]

CN1CCN(C(=O)O[C@H]2c3nccnc3C(=O)N2c2ccc(Cl)cn2)CC1
inactive: Potency [1] | Potency [2] | Potency [4] | Potency [5] | Potency [8] | Potency [6] | Potency [7]

O=C(CCCN1CCC(n2c(=O)[nH]c3ccccc32)CC1)c1ccc(F)cc1
inactive: Potency [1] | Potency [2] | outcome [3] | Potency [4] | Potency [7]
